# Experimental data from PubChem BioAssay AID1210 (NMMLSC, 2008).
# Active and inactive are the calls of the source.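 Rule for the calls: active = blocks over 70% of labeled estradiol binding at 10 µM, or over a set limit at 100 nM; inactive = the rest.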
# Molecular target: Estrogen receptor beta (Homo sapiens) (UniProt Q92731)
# Assay: ERbeta ligand binders by competition, primary screen, cell-based, Cos7 ERbeta-GFP, flow cytometry (AID 1210);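 note: 0% = DMSO vehicle wells and 100% = complete loss of labeled estradiol signal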
# Conditions: fluorescent estrogen binding, stronger effect = higher value
# [1] = ligand binding inhibition, at 0.1 µM
# Sequence of Estrogen receptor beta (Homo sapiens) (Q92731 whole entry, looked up): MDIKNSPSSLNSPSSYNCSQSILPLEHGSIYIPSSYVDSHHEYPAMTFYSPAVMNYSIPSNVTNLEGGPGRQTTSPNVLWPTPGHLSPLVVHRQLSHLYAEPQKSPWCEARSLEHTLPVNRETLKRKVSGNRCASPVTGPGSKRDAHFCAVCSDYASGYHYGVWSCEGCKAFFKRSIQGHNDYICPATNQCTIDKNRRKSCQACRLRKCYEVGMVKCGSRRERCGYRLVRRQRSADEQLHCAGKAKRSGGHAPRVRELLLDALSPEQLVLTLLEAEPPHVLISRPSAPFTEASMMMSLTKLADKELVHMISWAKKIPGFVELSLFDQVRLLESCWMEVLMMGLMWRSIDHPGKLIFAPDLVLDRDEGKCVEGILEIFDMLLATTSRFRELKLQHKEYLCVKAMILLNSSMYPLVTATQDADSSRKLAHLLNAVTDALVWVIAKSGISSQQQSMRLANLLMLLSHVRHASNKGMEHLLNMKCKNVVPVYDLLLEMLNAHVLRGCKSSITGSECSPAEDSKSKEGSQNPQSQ
Compound,inhibition (at 10 µM),inhibition [1]
CC(=O)Nc1ccc(N=Cc2nc(-c3ccc(C)cc3)oc2O)cc1,68% (inactive),56%
CCC(Sc1ncnc2sc(C)c(C)c12)C(=O)OC (stereo not drawn),27% (inactive),41%
Cc1ccc2c(Cl)cc(Cl)c(OCC(=O)NCc3ccco3)c2n1,29% (inactive),38%
COc1cccc(NS(=O)(=O)c2ccc3c(c2)C2C=CCC2C(c2ccc(C(=O)O)cc2)N3)c1 (stereo not drawn),0% (inactive),9%
COc1ccc(Cc2nnc(NC(=O)Cc3cccs3)s2)cc1,17% (inactive),29%
Oc1ccc(-c2nc3ccc4ccccc4c3c3c2CCC3)cc1O,71% (active),47%
Cc1nc2ccc(C(=O)O)cc2[nH]1,31% (inactive),47%
CCc1ccc(Nc2cc(C(=O)NCCCN3CCOCC3)c3ccccc3n2)cc1,38% (inactive),12%
Cc1cc(N)ccc1N=Nc1c(C)n(C)n(-c2ccccc2)c1=O,15% (inactive),31%
C/C=C/COC(=O)c1[nH]c2c(c1C)C(=O)CC(c1ccco1)C2 (stereo not drawn),53% (inactive),11%
O=C1c2ccccc2NC(c2ccc(O)cc2)N1/N=C/c1ccc(O)cc1 (stereo not drawn),71% (active),1%
Nc1ccc(-c2cc(-c3ccc(N)cc3)nc(-c3ccccc3)n2)cc1,43% (inactive),29%
C[C@]12CC[C@@H]3c4ccc(O[C@@H]5O[C@H](C(=O)O)[C@@H](O)[C@H](O)[C@H]5O)cc4CC[C@H]3[C@@H]1C[C@@H](O)[C@@H]2O,52% (inactive),15%
O=C(Nc1ccc(N2CCCC2)cc1)C(c1ccccc1)c1ccccc1,69% (inactive),19%
